Assay outcomes from PubChem.
Shown are actives, neighbours in structure and some others; about 1.2% of the full set was active somewhere.
RGS16-Gao – regulators of human RGS16-Galphao interaction | O15492+P09471 | bead-based flow cytometry RGS16-Galphao binding, fluorescence; actives lie on both sides | binding response (% of control), % at 10 µM | 0.38% of 220,000 active | AID 1441;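 also: Galphao activated by GDP with aluminum fluoride before binding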
RGS4-Gao reg – human RGS4-Galphao interaction regulation | 0.33% of 220,000 active | AID 1415 | Multiplexed bead flow cytometry, RGS4-Galphao binding; actives lie on both sides | P09471 | binding response (% of control), % at 10 µM; in the data active = binding response below about 49% or above about 150%; inactive = in between;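 also: fluorescent Galphao activated with aluminum fluoride binding bead-coupled RGS4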
Target sequence (P09471 whole entry, looked up): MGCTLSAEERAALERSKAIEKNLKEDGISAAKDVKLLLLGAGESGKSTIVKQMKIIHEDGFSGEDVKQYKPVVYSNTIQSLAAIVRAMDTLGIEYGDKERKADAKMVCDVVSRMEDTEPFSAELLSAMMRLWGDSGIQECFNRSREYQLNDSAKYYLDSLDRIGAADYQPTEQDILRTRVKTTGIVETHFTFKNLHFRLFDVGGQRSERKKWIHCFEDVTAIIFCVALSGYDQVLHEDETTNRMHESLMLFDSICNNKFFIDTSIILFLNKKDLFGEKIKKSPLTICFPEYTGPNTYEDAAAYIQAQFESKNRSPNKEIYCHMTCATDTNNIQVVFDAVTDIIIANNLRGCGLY
RGS8-Gao – human RGS8-Galphao interaction regulation; response (percent of control binding), % at 10 µM; P09471; multiplexed bead flow cytometry, RGS8-Galphao binding; actives lie on both sides; 0.34% of 220,000 active; AID 1423; in the data active = response below about 60% or above about 140%; inactive = in between;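 also: Galphao activated as the GDP aluminium fluoride complex binding bead-coupled RGS8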
RGS7-Gao – modulates binding of RGS7 to human Galphao; P09471; Multiplexed bead flow cytometry; actives lie on both sides; binding response (% of control), % at 10 µM; 0.35% of 220,000 active; in the data active = binding response below about 49% or above about 150%; inconclusive = no clear call, values can overlap the other calls; inactive = in between;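 also: fluorescent Galphao held in activated GDP-AlF4 state binding bead-coupled RGS7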
GSH fluor – GSH bead compound fluorescence profile. 0.25% of 190,000 active. GSH beads flow cytometry, compound fluorescence 488/530 nm; stronger effect = higher value. fluorescence (KMESF) at 10 µM; in the data active = fluorescence above about 89;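 also: glutathione beads carrying GST-tagged Bcl family fusion proteins plus one bare bead set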
Avidin bead fluor – avidin bead compound fluorescence profile | Avidin beads, compound fluorescence 488/530 nm, flow cytometry; stronger effect = higher value | fluorescence (KMESF) at 10 µM | 0.38% of 220,000 active | AID 1775; in the data active = fluorescence above about 47
RGS-Gao – modulates binding between human RGS4 and Galphao. shares compounds with RGS16-Gao. multiplexed bead flow cytometry, RGS–Galpha-o binding. RGS4–Galpha-o binding response, % at 10 µM. 99% of 1,600 active. AID 1504;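 also: fluorescently labeled Galpha-o bound to GDP with aluminium fluoride binding biotinylated RGS beads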
Biotin-avidin – counter-screen: compounds disrupting biotin binding to avidin beads; inhibition, % at 10 µM; AID 1783; streptavidin beads, fluorescein-biotin binding, flow cytometry; shares compounds with RGS16-Gao; 1,700 tested, under 10 active;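 active = inhibition above 50%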;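 also: median green fluorescence of gated singlet beads compared with DMSO control wells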
RGS8-Gao single – RGS8-Galphao interaction regulation, single point confirmation; 3% of 1,700 active; shares compounds with RGS16-Gao; binding response (% of control), % at 10 µM; bead-based flow cytometry RGS8-Galphao binding, fluorescence; actives lie on both sides; in the data active = binding response below about 72% or above about 130%; inactive = in between;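 also: Galphao activated as GDP AlF4 complex before binding bead RGS8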
RGS7-Gao confirm – confirmation of regulators of human RGS7-Galphao interaction; bead-based flow cytometry RGS7-Galphao binding; actives lie on both sides; response (percent of control binding), % at 10 µM; shares compounds with RGS16-Gao; AID 1837; 7.8% of 1,700 active; in the data active = response below about 75% or above about 130%; inactive = in between;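 also: fluorescent Galphao activated with GDP and aluminum fluoride binding bead-coupled RGS7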
RGS16-Gao conf – RGS16-Galphao interaction regulation, single point confirmation | response (% of control binding), % at 10 µM | AID 1838 | shares compounds with RGS16-Gao | 4% of 1,700 active | bead-based flow cytometry, RGS16-Galphao binding; actives lie on both sides; in the data active = response below about 74% or above about 130%; inactive = in between;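 also: Galphao activated as the GDP aluminium fluoride complex binding bead-coupled RGS16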
RGS4-Gao single – RGS4-Galphao interaction regulation, single point confirmation; shares compounds with RGS16-Gao; RGS4-Galphao binding, multiplexed bead flow cytometry; actives lie on both sides; binding response (% of control), % at 10 µM; 4% of 1,700 active; AID 1840; in the data active = binding response below about 74% or above about 130%; inactive = in between
RGS19-Gao conf – confirmation of regulators of human RGS19-Galphao interaction | shares compounds with RGS16-Gao | bead-based flow cytometry RGS19-Galphao binding; actives lie on both sides | response (percent of control binding), % at 10 µM | 5% of 1,700 active | AID 1841; in the data active = response below about 50% or above about 160%; inactive = in between
Target sequence (P09471 whole entry, looked up): as above
Target sequence (P49795 whole entry, looked up): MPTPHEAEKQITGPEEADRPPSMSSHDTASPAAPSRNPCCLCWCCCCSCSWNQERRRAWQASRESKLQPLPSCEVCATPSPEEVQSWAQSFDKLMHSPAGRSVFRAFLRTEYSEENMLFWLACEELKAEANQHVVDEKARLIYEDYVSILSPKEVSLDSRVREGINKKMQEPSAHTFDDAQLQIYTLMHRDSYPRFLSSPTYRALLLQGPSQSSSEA
Numbers stand for hits; [ ] = another dose, or the depositor's remark. Unless noted, no rule for the calls is given here.

Results for Cc1ccc(-n2cccc2/C=C2/C(=N)N3C(=NC2=O)SN=C3S(C)(=O)=O)cc1Cl ?
RGS16-Gao: inactive; RGS4-Gao reg: inactive; RGS8-Gao: inactive; RGS7-Gao: 45; GSH fluor: inactive; Avidin bead fluor: inactive; RGS-Gao: 72

How did O=C(NCC1CC1)NC(=O)c1c(F)cccc1Cl do in these assays?
RGS16-Gao: 9.3; RGS4-Gao reg: 5.7; RGS8-Gao: 42.2; RGS7-Gao: inconclusive; Avidin bead fluor: inactive; Biotin-avidin: inactive; RGS8-Gao single: inactive; RGS7-Gao confirm: inactive; RGS16-Gao conf: inactive; RGS4-Gao single: inactive; RGS19-Gao conf: inactive

Results for CCc1cc(=O)oc2c(C)c(OCC(=O)N3CCCc4ccccc43)ccc12 ?
RGS16-Gao: inactive; RGS4-Gao reg: inactive; RGS8-Gao: 159[activator]; RGS7-Gao: inactive; GSH fluor: inactive; Avidin bead fluor: inactive; RGS-Gao: 133; Biotin-avidin: inactive; RGS8-Gao single: inactive; RGS7-Gao confirm: inactive; RGS16-Gao conf: inactive; RGS4-Gao single: inactive; RGS19-Gao conf: inactive

What do the screens show for `Cc1ccc(Nc2c(-c3ccccn3)nc3cccc(C)n23)cc1`?
RGS16-Gao: inactive; RGS4-Gao reg: inactive; RGS8-Gao: inactive; RGS7-Gao: inactive; GSH fluor: inactive; Avidin bead fluor: inactive

What do the screens show for `CC(=O)NC(=S)Nc1ccccc1N1CCCCC1`?
RGS16-Gao: inactive; RGS4-Gao reg: inactive; RGS8-Gao: inactive; RGS7-Gao: inactive; GSH fluor: inactive; Avidin bead fluor: inactive

Results for CC1=C(C(=O)OCC2CCCO2)C(c2coc3ccccc3c2=O)C2=C(CC(C)(C)CC2=O)N1 (configuration not stated) ?
RGS16-Gao: inactive; RGS4-Gao reg: inactive; RGS8-Gao: inactive; RGS7-Gao: inactive; GSH fluor: inactive; Avidin bead fluor: inactive

Results for CCN1/C(=C/c2ccc3cccc(C)c3[n+]2CC)Sc2ccccc21 ?
RGS16-Gao: inactive; RGS4-Gao reg: 196[activator]; RGS8-Gao: inactive; RGS7-Gao: 161[activator]; GSH fluor: inactive; Avidin bead fluor: inactive; Biotin-avidin: inactive; RGS8-Gao single: inactive; RGS7-Gao confirm: inactive; RGS16-Gao conf: inactive; RGS4-Gao single: inactive; RGS19-Gao conf: inactive

What do the screens show for `COc1ccc(C(CCNCc2ccc(N(C)C)cc2)C(C)C)cc1` (configuration not stated)?
RGS16-Gao: inactive; RGS4-Gao reg: inactive; RGS8-Gao: inactive; RGS7-Gao: inconclusive; Avidin bead fluor: inactive

How did Cc1ccc(C(=O)COC(=O)CCC(=O)Nc2ccccc2Cl)cc1[N+](=O)[O-] do in these assays?
RGS16-Gao: inactive; RGS4-Gao reg: inactive; RGS8-Gao: inactive; RGS7-Gao: inactive; GSH fluor: inactive; Avidin bead fluor: inactive

Results for CCCCN(C)C(=O)Cn1cnc2sc(C)cc2c1=O ?
RGS16-Gao: inactive; RGS4-Gao reg: inactive; RGS8-Gao: inactive; RGS7-Gao: 155[activator]; GSH fluor: inactive; Avidin bead fluor: 110; RGS-Gao: 109

What do the screens show for `O=C(O)CN1CCCCC1`?
RGS16-Gao: inactive; RGS4-Gao reg: inactive; RGS8-Gao: inactive; RGS7-Gao: inactive; GSH fluor: inactive; Avidin bead fluor: inactive

Results for O=C(Cc1ccc(Br)cc1)N(Cc1ccccc1)c1ccccn1 ?
RGS16-Gao: inactive; RGS4-Gao reg: inactive; RGS8-Gao: inactive; RGS7-Gao: 151[activator]; GSH fluor: inactive; Avidin bead fluor: 59; RGS-Gao: 112; Biotin-avidin: inactive; RGS8-Gao single: inactive; RGS7-Gao confirm: inactive; RGS16-Gao conf: inactive; RGS4-Gao single: inactive; RGS19-Gao conf: inactive

Results for COC(=O)c1ccc(Oc2ccc3nnc(C)n3n2)cc1 ?
RGS16-Gao: inactive; RGS4-Gao reg: inactive; RGS8-Gao: 142[activator]; RGS7-Gao: inactive; GSH fluor: inactive; Avidin bead fluor: inactive; RGS-Gao: 122; Biotin-avidin: inactive; RGS8-Gao single: inactive; RGS7-Gao confirm: inactive; RGS16-Gao conf: inactive; RGS4-Gao single: inactive; RGS19-Gao conf: inactive

How did O=C(Nc1nnc(-c2ccccc2Cl)o1)c1ccco1 do in these assays?
GSH fluor: inactive; Biotin-avidin: inactive; RGS8-Gao single: inactive; RGS7-Gao confirm: inactive; RGS16-Gao conf: inactive; RGS4-Gao single: inactive; RGS19-Gao conf: inactive

How did COC(=O)c1ccc2c(=O)[nH]c(CSc3nnc(C(F)(F)F)n3C)nc2c1 do in these assays?
RGS16-Gao: 15.5; RGS4-Gao reg: inactive; RGS8-Gao: inactive; RGS7-Gao: inactive; GSH fluor: inactive; Avidin bead fluor: inactive; RGS-Gao: 90.3; Biotin-avidin: inactive; RGS8-Gao single: inactive; RGS7-Gao confirm: inactive; RGS16-Gao conf: inactive; RGS4-Gao single: inactive; RGS19-Gao conf: inactive

How did Cn1ccnc1SCC(=O)Nc1cccc2ccccc12 do in these assays?
RGS16-Gao: inactive; RGS4-Gao reg: inactive; RGS8-Gao: inactive; RGS7-Gao: inactive; GSH fluor: inactive; Avidin bead fluor: inactive

How did Cc1ccsc1/C=N/NC(=O)Cc1cccn1C do in these assays?
RGS16-Gao: inactive; RGS4-Gao reg: inactive; RGS8-Gao: inactive; RGS7-Gao: inactive; GSH fluor: inactive; Avidin bead fluor: inactive

How did Cc1ccc(CSc2nnc(C(F)(F)F)n2Cc2ccc(F)cc2)cc1 do in these assays?
RGS16-Gao: inactive; RGS4-Gao reg: inactive; RGS8-Gao: inactive; RGS7-Gao: inactive; GSH fluor: inactive; Avidin bead fluor: inactive

How did Cc1ccc(C(=O)COC(=O)CCCC(=O)Nc2cc(C(F)(F)F)ccc2Cl)cc1C do in these assays?
RGS16-Gao: 11; RGS4-Gao reg: 20; RGS8-Gao: 26; RGS7-Gao: 12; GSH fluor: inactive; Avidin bead fluor: inactive; Biotin-avidin: inactive; RGS8-Gao single: inactive; RGS7-Gao confirm: inactive; RGS16-Gao conf: inactive; RGS4-Gao single: inactive; RGS19-Gao conf: inactive
